{"source": "the supplement of paper PMC12067093", "about": "“Discovery and optimisation of a covalent ligand for TRIM25 and its application to targeted protein ubiquitination” (Chemical Science, 2025)", "note": "About 21,000 targets were measured; listed, in parts, are those with the largest changes and a random draw of the rest.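 Further: competitive profiling in live THP-1 cells: cysteine peptides tagged with an iodoacetamide desthiobiotin (IA-DTB) probe, intensity after compound treatment relative to DMSO-treated cells.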"}
{"compound": "Cc1cc(ccc1-c1ccccc1)C(=O)N1CCCN(CC1)C(=O)CCl [compound 10]", "test": "probe-labelled cysteine peptide fold change vs DMSO (competition) (log2 fold change); higher = less target engagement (more negative = stronger competition)", "conditions": "10 µM; THP-1; incubation time: 4 h"}
{"target": "COA7_Q96BR5_187_ACDLGHIWACANASR (UniProt Q96BR5)", "probe-labelled cysteine peptide fold change": 0.0578}
{"target": "DCAF12_Q5T6F0_253_EDTNPDNCK (UniProt Q5T6F0)", "probe-labelled cysteine peptide fold change": -0.303}
{"target": "DHX57_Q6P158_644_LLYCTTGVLLR<|>DHX29_Q7Z478_678_LLYCTTGVLLR (UniProt Q7Z478+Q6P158)", "probe-labelled cysteine peptide fold change": -0.0914}
{"target": "CSRP1_P21291_25_TVYFAEEVQCEGNSFHK (UniProt P21291)", "probe-labelled cysteine peptide fold change": "2.29e-05"}
{"target": "DCP2_Q8IU60_391_KLQDNFETDAVYDLPSSSEDQLLEHAEGQPVACNGHCK (UniProt Q8IU60)", "probe-labelled cysteine peptide fold change": -0.353}
{"target": "DCTD_P32321_60_IVGIGYNGMPNGCSDDVLPWR (UniProt P32321)", "probe-labelled cysteine peptide fold change": 0.155}
{"target": "DDX17_Q92841_166+199_GGDVCPKPVFAFHHANFPQYVMDVLMDQHFTEPTPIQCQGFPLALSGR (UniProt Q92841)", "probe-labelled cysteine peptide fold change": -0.28}
{"target": "COL15A1_P39059_965_GAIFPIPVRPHCK (UniProt P39059)", "probe-labelled cysteine peptide fold change": -0.0948}
{"target": "DNAJA3_Q96EY1_236_EFTVNIMDTCER (UniProt Q96EY1)", "probe-labelled cysteine peptide fold change": -0.1}
{"target": "DGKE_P52429_167_TVHDECMK (UniProt P52429)", "probe-labelled cysteine peptide fold change": -0.082}
{"target": "DESI1_Q6ICB0_108_GEAYNLFEHNCNTFSNEVAQFLTGR (UniProt Q6ICB0)", "probe-labelled cysteine peptide fold change": -0.076}
{"target": "CPVL_Q9H3G5_320_CTEPEDQLYYVK (UniProt Q9H3G5)", "probe-labelled cysteine peptide fold change": -0.128}
{"target": "DHX30_Q7L2E3_346_RPCTIQVPEPILR (UniProt Q7L2E3)", "sequence (Q7L2E3 whole entry, looked up)": "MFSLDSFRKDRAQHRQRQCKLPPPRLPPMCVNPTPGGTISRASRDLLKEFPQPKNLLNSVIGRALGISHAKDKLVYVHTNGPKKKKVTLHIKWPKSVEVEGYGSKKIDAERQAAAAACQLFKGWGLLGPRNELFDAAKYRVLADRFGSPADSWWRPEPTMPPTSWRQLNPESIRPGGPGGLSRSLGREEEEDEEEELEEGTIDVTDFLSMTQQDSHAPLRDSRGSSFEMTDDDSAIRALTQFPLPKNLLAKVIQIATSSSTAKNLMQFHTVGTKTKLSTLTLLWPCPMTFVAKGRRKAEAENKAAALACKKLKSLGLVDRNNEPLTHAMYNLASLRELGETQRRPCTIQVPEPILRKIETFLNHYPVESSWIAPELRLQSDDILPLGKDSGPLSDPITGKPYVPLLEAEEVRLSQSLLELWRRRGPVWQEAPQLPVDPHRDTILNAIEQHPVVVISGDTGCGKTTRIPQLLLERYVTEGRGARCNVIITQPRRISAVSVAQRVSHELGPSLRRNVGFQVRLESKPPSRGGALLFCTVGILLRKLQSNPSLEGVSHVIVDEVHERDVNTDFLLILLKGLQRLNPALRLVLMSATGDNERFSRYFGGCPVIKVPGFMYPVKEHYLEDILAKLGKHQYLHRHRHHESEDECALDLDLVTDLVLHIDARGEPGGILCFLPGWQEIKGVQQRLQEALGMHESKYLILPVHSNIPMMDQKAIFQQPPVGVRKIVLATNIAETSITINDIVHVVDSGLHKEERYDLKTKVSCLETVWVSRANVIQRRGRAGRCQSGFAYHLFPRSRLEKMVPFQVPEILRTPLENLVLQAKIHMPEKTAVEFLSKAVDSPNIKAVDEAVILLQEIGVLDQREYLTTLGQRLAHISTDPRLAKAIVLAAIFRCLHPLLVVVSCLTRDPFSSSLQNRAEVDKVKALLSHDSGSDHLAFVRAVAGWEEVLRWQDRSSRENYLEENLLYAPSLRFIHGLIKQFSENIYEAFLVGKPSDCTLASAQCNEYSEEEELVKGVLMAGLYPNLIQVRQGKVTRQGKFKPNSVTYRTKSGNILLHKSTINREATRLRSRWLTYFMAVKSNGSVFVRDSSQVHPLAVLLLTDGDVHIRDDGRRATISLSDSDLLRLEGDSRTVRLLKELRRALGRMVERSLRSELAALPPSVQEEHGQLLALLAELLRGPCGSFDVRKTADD", "probe-labelled cysteine peptide fold change": -0.647}
{"target": "CMTR1_Q8N1G2_794_DSTFDLPADSIAPFHICYYGR (UniProt Q8N1G2)", "probe-labelled cysteine peptide fold change": 0.205}
{"target": "CORO7_P57737_790_TECDVREVELMR (UniProt P57737)", "sequence (P57737 whole entry, looked up)": "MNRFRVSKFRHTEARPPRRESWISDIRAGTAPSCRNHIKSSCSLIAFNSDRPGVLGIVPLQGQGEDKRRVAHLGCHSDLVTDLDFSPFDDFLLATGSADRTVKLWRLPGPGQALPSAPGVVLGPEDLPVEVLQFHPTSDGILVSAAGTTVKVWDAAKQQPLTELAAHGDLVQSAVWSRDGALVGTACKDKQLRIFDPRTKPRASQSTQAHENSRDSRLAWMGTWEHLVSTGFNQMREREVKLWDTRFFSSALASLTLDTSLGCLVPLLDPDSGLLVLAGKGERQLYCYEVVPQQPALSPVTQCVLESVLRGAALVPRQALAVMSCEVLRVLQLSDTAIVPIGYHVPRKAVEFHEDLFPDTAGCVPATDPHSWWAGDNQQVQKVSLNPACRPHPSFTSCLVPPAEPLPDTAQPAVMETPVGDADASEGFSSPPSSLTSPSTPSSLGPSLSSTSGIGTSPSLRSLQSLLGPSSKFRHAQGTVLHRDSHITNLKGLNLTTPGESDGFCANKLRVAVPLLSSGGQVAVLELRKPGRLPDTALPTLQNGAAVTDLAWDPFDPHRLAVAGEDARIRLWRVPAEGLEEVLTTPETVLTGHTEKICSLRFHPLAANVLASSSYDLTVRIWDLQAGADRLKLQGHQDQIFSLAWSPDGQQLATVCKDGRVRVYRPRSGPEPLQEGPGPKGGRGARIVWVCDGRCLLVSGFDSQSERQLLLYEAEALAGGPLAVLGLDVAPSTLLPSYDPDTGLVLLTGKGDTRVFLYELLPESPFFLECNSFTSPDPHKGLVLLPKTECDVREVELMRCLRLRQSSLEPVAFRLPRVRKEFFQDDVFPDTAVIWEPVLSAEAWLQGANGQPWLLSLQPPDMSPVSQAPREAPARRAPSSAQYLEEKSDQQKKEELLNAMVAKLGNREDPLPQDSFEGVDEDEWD", "probe-labelled cysteine peptide fold change": -0.178}
{"target": "DENND3_A2RUS2_801_TECDLWHLMVK (UniProt A2RUS2)", "probe-labelled cysteine peptide fold change": -0.103}
{"target": "COMT_P21964_241_GSSCFECTHYQSFLEYR (UniProt P21964)", "probe-labelled cysteine peptide fold change": 0.0648}
{"target": "CXXC1_Q9P0U4_38_KPDINCFMIGCDNCNEWFHGDCIR (UniProt Q9P0U4)", "probe-labelled cysteine peptide fold change": 0.0402}
{"target": "DENND3_A2RUS2_1094_DTSTSFLAFQLLPEEEQLWAACAGR (UniProt A2RUS2)", "probe-labelled cysteine peptide fold change": 1.07}
{"target": "DNAJC7_Q99615_58_AIDMCPK (UniProt Q99615)", "probe-labelled cysteine peptide fold change": 0.162}
{"target": "COQ8B_Q96D53_508_AHIACR (UniProt Q96D53)", "probe-labelled cysteine peptide fold change": -0.221}
{"target": "CRIP2_P52943_150_DWHRPCLR (UniProt P52943)", "probe-labelled cysteine peptide fold change": 0.923}
{"target": "CYBB_P04839_369_IVGDWTEGLFNACGCDK (UniProt P04839)", "probe-labelled cysteine peptide fold change": -0.0879}
{"target": "DNMT1_P26358_353+356_CIQCGQYLDDPDLK (UniProt P26358)", "sequence (P26358 whole entry, looked up)": "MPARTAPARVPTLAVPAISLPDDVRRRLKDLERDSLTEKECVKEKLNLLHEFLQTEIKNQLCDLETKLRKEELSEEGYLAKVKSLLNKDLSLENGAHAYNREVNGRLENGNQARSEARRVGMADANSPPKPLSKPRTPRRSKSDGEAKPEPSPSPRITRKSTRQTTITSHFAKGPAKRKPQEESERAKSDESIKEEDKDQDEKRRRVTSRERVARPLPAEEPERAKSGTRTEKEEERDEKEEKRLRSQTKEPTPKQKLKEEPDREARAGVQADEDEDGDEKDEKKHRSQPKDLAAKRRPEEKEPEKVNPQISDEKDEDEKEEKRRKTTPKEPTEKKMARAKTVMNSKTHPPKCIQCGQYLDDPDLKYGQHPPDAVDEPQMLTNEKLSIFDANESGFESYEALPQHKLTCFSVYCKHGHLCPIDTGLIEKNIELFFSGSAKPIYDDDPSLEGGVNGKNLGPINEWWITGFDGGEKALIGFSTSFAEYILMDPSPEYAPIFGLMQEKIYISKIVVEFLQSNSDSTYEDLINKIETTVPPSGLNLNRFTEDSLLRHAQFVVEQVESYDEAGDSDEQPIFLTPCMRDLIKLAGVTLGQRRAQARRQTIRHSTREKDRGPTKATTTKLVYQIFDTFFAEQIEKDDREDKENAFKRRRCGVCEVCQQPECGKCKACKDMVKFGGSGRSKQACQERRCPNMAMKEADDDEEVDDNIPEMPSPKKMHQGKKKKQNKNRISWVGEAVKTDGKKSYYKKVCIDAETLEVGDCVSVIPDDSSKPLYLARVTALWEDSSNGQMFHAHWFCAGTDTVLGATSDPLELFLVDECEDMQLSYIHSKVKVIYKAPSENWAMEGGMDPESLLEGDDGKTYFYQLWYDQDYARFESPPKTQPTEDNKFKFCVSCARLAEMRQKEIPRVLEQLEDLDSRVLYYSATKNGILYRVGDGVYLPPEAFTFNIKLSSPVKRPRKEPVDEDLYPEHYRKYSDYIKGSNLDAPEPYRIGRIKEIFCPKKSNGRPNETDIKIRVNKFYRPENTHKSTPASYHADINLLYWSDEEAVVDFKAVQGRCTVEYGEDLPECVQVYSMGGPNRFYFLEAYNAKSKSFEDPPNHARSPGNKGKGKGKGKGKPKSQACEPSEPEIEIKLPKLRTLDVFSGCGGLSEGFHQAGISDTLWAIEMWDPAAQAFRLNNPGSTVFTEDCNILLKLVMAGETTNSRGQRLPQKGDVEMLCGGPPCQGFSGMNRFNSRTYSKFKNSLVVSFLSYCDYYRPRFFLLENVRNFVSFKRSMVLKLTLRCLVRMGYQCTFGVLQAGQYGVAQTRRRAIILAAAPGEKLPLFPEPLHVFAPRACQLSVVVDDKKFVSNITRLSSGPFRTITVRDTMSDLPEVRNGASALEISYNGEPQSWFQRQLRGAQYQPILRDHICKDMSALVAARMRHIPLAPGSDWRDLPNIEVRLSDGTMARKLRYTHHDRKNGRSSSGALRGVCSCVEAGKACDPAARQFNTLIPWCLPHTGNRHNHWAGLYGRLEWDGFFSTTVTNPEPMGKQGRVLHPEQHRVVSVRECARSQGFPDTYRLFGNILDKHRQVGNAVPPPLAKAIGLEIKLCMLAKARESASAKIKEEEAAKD", "probe-labelled cysteine peptide fold change": 0.138}
{"target": "CTNNB1_P35222_466_AGDREDITEPAICALR (UniProt P35222)", "probe-labelled cysteine peptide fold change": 0.16}
{"target": "DDX5_P17844_191_ELAQQVQQVAAEYCR (UniProt P17844)", "probe-labelled cysteine peptide fold change": 0.115}
{"target": "DCAF8_Q5TAQ9_256_FLPNSGDSTLAMCAR (UniProt Q5TAQ9)", "probe-labelled cysteine peptide fold change": -0.0556}
{"target": "CTU1_Q7Z7A3_144_SCCTFCGVLR (UniProt Q7Z7A3)", "probe-labelled cysteine peptide fold change": -0.353}
{"target": "CTPS2_Q9NRF8_299_ICSIALVGK (UniProt Q9NRF8)", "probe-labelled cysteine peptide fold change": -0.0254}
{"target": "CRABP1_P29762_130_ELANDELILTFGADDVVCTR (UniProt P29762)", "probe-labelled cysteine peptide fold change": 0.082}
{"target": "DENND3_A2RUS2_499_LTDTAGCR (UniProt A2RUS2)", "probe-labelled cysteine peptide fold change": -0.198}
{"target": "CUL9_Q8IWT3_76_AEHILMWLSAPEVYANCPGLLGER (UniProt Q8IWT3)", "probe-labelled cysteine peptide fold change": 0.0237}
{"target": "DDX27_Q96GQ7_259_DICACAATGTGK (UniProt Q96GQ7)", "probe-labelled cysteine peptide fold change": 0.0194}
{"target": "CROT_Q9UKG9_166_MLFSTCK (UniProt Q9UKG9)", "probe-labelled cysteine peptide fold change": -0.0518}
{"target": "CPSF1_Q10570_1102_IELQEWEHVTCMK (UniProt Q10570)", "probe-labelled cysteine peptide fold change": 0.0314}
{"target": "DDX54_Q8TDD1_389_CSTLIVTDLAAR (UniProt Q8TDD1)", "sequence (Q8TDD1 whole entry, looked up)": "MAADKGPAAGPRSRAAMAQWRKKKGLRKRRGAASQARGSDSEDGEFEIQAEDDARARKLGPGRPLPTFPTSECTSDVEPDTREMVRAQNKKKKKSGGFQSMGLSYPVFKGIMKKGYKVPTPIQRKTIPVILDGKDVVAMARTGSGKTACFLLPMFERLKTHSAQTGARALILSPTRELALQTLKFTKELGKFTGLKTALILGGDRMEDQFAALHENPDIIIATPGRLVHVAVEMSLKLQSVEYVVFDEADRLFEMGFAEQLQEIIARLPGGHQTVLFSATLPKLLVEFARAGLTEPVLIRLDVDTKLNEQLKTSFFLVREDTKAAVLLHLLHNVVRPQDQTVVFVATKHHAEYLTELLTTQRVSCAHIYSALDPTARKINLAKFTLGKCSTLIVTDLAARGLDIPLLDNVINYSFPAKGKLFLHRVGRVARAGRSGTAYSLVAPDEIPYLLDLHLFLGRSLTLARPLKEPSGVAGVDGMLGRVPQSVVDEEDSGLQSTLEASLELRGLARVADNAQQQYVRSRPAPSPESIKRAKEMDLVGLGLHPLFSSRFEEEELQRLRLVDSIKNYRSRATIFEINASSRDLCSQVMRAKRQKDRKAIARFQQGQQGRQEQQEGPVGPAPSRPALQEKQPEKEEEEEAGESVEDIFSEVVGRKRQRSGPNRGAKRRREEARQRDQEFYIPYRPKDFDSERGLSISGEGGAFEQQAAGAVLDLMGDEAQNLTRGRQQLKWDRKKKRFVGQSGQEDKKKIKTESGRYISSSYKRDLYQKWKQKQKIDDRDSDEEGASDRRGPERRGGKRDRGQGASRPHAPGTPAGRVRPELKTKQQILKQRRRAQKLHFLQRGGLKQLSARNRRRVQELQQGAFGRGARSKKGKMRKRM", "probe-labelled cysteine peptide fold change": 0.1}
{"target": "DKC1_O60832_74_TTHYTPLACGSNPLKR (UniProt O60832)", "sequence (O60832 whole entry, looked up)": "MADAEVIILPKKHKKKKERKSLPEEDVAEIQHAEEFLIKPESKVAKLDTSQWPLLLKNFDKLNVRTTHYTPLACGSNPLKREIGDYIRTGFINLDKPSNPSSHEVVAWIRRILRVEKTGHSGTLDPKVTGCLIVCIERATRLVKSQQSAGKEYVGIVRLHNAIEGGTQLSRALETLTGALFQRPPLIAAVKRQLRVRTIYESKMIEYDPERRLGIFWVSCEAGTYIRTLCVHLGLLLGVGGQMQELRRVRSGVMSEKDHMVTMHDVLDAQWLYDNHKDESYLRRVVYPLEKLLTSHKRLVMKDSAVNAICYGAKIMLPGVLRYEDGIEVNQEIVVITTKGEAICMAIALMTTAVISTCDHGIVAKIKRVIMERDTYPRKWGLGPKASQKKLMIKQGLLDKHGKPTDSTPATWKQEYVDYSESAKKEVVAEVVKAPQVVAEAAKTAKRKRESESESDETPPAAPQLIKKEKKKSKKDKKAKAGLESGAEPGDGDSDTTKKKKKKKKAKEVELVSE", "probe-labelled cysteine peptide fold change": -0.0751}
{"compound": "Cc1cc(ccc1-c1ccccc1)C(=O)N1CCCN(CC1)C(=O)CCl [compound 10]", "test": "probe-labelled cysteine peptide fold change vs DMSO (competition) (log2 fold change); higher = less target engagement (more negative = stronger competition)", "conditions": "50 µM; THP-1; incubation time: 4 h"}
{"target": "COA7_Q96BR5_187_ACDLGHIWACANASR (UniProt Q96BR5)", "probe-labelled cysteine peptide fold change": 0.0556}
{"target": "DCAF12_Q5T6F0_253_EDTNPDNCK (UniProt Q5T6F0)", "probe-labelled cysteine peptide fold change": -0.538}
{"target": "DHX57_Q6P158_644_LLYCTTGVLLR<|>DHX29_Q7Z478_678_LLYCTTGVLLR (UniProt Q7Z478+Q6P158)", "probe-labelled cysteine peptide fold change": 0.172}
{"target": "CSRP1_P21291_25_TVYFAEEVQCEGNSFHK (UniProt P21291)", "probe-labelled cysteine peptide fold change": -0.0826}
{"target": "DCP2_Q8IU60_391_KLQDNFETDAVYDLPSSSEDQLLEHAEGQPVACNGHCK (UniProt Q8IU60)", "probe-labelled cysteine peptide fold change": -1.7}
{"target": "DCTD_P32321_60_IVGIGYNGMPNGCSDDVLPWR (UniProt P32321)", "probe-labelled cysteine peptide fold change": -0.179}
{"target": "DDX17_Q92841_166+199_GGDVCPKPVFAFHHANFPQYVMDVLMDQHFTEPTPIQCQGFPLALSGR (UniProt Q92841)", "probe-labelled cysteine peptide fold change": -1.05}
{"target": "COL15A1_P39059_965_GAIFPIPVRPHCK (UniProt P39059)", "probe-labelled cysteine peptide fold change": 0.0369}
{"target": "DNAJA3_Q96EY1_236_EFTVNIMDTCER (UniProt Q96EY1)", "probe-labelled cysteine peptide fold change": -0.195}
{"target": "DGKE_P52429_167_TVHDECMK (UniProt P52429)", "probe-labelled cysteine peptide fold change": -0.168}
{"target": "DESI1_Q6ICB0_108_GEAYNLFEHNCNTFSNEVAQFLTGR (UniProt Q6ICB0)", "probe-labelled cysteine peptide fold change": -1.61}
{"target": "CPVL_Q9H3G5_320_CTEPEDQLYYVK (UniProt Q9H3G5)", "probe-labelled cysteine peptide fold change": -0.131}
{"target": "DHX30_Q7L2E3_346_RPCTIQVPEPILR (UniProt Q7L2E3)", "probe-labelled cysteine peptide fold change": -1.7}
{"target": "CMTR1_Q8N1G2_794_DSTFDLPADSIAPFHICYYGR (UniProt Q8N1G2)", "probe-labelled cysteine peptide fold change": 0.653}
{"target": "CORO7_P57737_790_TECDVREVELMR (UniProt P57737)", "probe-labelled cysteine peptide fold change": -0.995}
{"target": "DENND3_A2RUS2_801_TECDLWHLMVK (UniProt A2RUS2)", "probe-labelled cysteine peptide fold change": -0.116}
{"target": "COMT_P21964_241_GSSCFECTHYQSFLEYR (UniProt P21964)", "probe-labelled cysteine peptide fold change": -0.0597}
{"target": "CXXC1_Q9P0U4_38_KPDINCFMIGCDNCNEWFHGDCIR (UniProt Q9P0U4)", "probe-labelled cysteine peptide fold change": -1.06}
{"target": "DENND3_A2RUS2_1094_DTSTSFLAFQLLPEEEQLWAACAGR (UniProt A2RUS2)", "probe-labelled cysteine peptide fold change": 1.16}
{"target": "DNAJC7_Q99615_58_AIDMCPK (UniProt Q99615)", "probe-labelled cysteine peptide fold change": 0.0415}
{"target": "COQ8B_Q96D53_508_AHIACR (UniProt Q96D53)", "probe-labelled cysteine peptide fold change": -1.08}
{"target": "CRIP2_P52943_150_DWHRPCLR (UniProt P52943)", "probe-labelled cysteine peptide fold change": 1.04}
{"target": "CYBB_P04839_369_IVGDWTEGLFNACGCDK (UniProt P04839)", "probe-labelled cysteine peptide fold change": 0.149}
{"target": "DNMT1_P26358_353+356_CIQCGQYLDDPDLK (UniProt P26358)", "probe-labelled cysteine peptide fold change": -0.0723}
{"target": "CTNNB1_P35222_466_AGDREDITEPAICALR (UniProt P35222)", "probe-labelled cysteine peptide fold change": 1.07}
{"target": "DDX5_P17844_191_ELAQQVQQVAAEYCR (UniProt P17844)", "probe-labelled cysteine peptide fold change": -0.161}
{"target": "DCAF8_Q5TAQ9_256_FLPNSGDSTLAMCAR (UniProt Q5TAQ9)", "probe-labelled cysteine peptide fold change": -0.22}
{"target": "CTU1_Q7Z7A3_144_SCCTFCGVLR (UniProt Q7Z7A3)", "probe-labelled cysteine peptide fold change": -1.17}
{"target": "CTPS2_Q9NRF8_299_ICSIALVGK (UniProt Q9NRF8)", "probe-labelled cysteine peptide fold change": 0.193}
{"target": "CRABP1_P29762_130_ELANDELILTFGADDVVCTR (UniProt P29762)", "probe-labelled cysteine peptide fold change": 0.307}
{"target": "DENND3_A2RUS2_499_LTDTAGCR (UniProt A2RUS2)", "probe-labelled cysteine peptide fold change": -0.918}
{"target": "CUL9_Q8IWT3_76_AEHILMWLSAPEVYANCPGLLGER (UniProt Q8IWT3)", "probe-labelled cysteine peptide fold change": -0.0123}
{"target": "DDX27_Q96GQ7_259_DICACAATGTGK (UniProt Q96GQ7)", "probe-labelled cysteine peptide fold change": -0.0602}
{"target": "CROT_Q9UKG9_166_MLFSTCK (UniProt Q9UKG9)", "probe-labelled cysteine peptide fold change": -0.0687}
{"target": "CPSF1_Q10570_1102_IELQEWEHVTCMK (UniProt Q10570)", "probe-labelled cysteine peptide fold change": -0.201}
{"target": "DDX54_Q8TDD1_389_CSTLIVTDLAAR (UniProt Q8TDD1)", "probe-labelled cysteine peptide fold change": 0.184}
{"target": "DKC1_O60832_74_TTHYTPLACGSNPLKR (UniProt O60832)", "probe-labelled cysteine peptide fold change": -0.244}
